# From PubChem
# CBFb RUNX1 block = qHTS Assay for Compounds Blocking the Interaction Between CBF-beta and RUNX1 for the Treatment of Acute Myeloid Leukemia. AlphaScreen CBFb-His/RUNX1-biotin binding, biochemical. Potency, µM (series often up to 59.8 µM), for the others: top-dose activity, negative = inhibition, actives largely listed as inhibitors. 230,000 tested, under 10 active; also: % of control where 0% means no effect
# Target sequence (Q01196 whole entry, looked up): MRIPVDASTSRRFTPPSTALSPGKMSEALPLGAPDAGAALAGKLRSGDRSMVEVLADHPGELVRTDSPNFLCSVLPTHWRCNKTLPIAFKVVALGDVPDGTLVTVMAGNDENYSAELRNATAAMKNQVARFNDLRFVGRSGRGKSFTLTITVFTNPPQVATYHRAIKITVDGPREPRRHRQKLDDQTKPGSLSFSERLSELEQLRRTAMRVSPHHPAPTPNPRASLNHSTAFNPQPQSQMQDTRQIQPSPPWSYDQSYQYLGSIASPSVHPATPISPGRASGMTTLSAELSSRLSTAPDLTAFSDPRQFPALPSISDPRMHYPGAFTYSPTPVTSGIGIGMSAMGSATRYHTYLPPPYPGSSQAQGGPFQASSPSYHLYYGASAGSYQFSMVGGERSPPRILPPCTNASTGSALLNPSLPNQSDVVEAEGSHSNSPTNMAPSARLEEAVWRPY
# Target sequence (Q13951 whole entry, looked up): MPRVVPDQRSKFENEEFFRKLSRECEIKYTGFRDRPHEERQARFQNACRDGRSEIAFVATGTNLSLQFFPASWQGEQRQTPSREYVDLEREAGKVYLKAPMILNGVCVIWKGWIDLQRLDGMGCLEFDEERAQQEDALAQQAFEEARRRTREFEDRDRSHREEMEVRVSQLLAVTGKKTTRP
#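 Proteins preincubated together for 20 min at RT before compound addition; 15 min later, nickel and streptavidin beads were added and left 90 min prior to AlphaScreen measurement.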
# Gal4-VP16 FLuc = VP16 counterscreen qHTS for inhibitors of ROR gamma transcriptional activity; AID 2546, 2010; Drosophila S2 Gal4-VP16 UAS-luciferase, luminescence, 20 h; actives 3.5% (n = 310,000); Potency, µM (titrated, usually from 53.6 µM), without a hit: top-dose activity, negative = inhibition, most hits filed as inhibitors;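 also: Gal4-VP16 expression switched on by copper sulfate through the metallothionein promoter; potency is read from the fitted curve at half-maximal effect; % is scaled to controls: 0 for no effect and ±100 for the full control effect; nearly all actives have a fitted effect of over 50% in size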
# CtBP-E1A blk = qHTS Assay for Inhibitors of the CtBP/E1A Interaction. AlphaScreen GST-E1A/His-CtBP binding, 1536-well; active compounds read low. activity change, % (no concentration beside the values). actives 0.49% (n = 340,000). CtBP / adenovirus E1A interaction (AlphaScreen); in the data active = activity change below about -65%; inconclusive = mostly about -30% to -63%; also: % is scaled to controls: 0 for no effect and ±100 for the full control effect
#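 Homogeneous bead-based format: GST-tagged E1A captured on glutathione donor beads, His-tagged CtBP on nickel acceptor beads; compounds precede bead addition by 2 h at 37 °C.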
# Six1-Eya2 blk = qHTS Assay for Inhibitors of the Six1/Eya2 Interaction. Homeobox protein SIX1 (Homo sapiens) + Protein phosphatase EYA2 (Homo sapiens), …. AlphaScreen GST-Six1/His-Eya2 binding, biochemical; active compounds read low. activity change, % (test concentration not listed). actives 0.56% (n = 360,000). AID 651725, 2012; in the data active = activity change below about -65%; inconclusive = mostly about -30% to -63%; also: % is scaled to controls: 0 for no effect and ±100 for the full control effect
#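 Compounds are tested against tagged Six1 and Eya2 proteins bridged by glutathione donor and nickel acceptor beads; after a one-hour incubation at 37 °C without light, AlphaScreen emission is recorded.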
# RORgamma inh = qHTS for inhibitors of ROR gamma transcriptional activity; Nuclear receptor ROR-gamma (Mus musculus), P51450; Drosophila S2 Gal4-RORgamma UAS-luciferase reporter, 20 h; Potency, µM (top dose mostly 53.6 µM), for inactives: top-dose activity change, negative = inhibition, most hits filed as inhibitors; actives 5.4% (n = 310,000); AID 2551, 2010; also: potency is read from the fitted curve at half-maximal effect; % is scaled to controls: 0 for no effect and ±100 for the full control effect; nearly all actives have a fitted effect of over 60% in size
#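 Read-out: Photinus luciferase luminescence; inhibitors lower reporter signal. Insect Schneider cells with Gal4-ROR gamma fusion under metallothionein promoter, UAS reporter; 700 uM final copper sulfate induction, 20 hr, ambient temperature.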
# MBNL1-CUG inh = qHTS Assay for Inhibitors of MBNL1-poly(CUG) RNA binding | TR-FRET MBNL1-His/biotin-(CUG)12 binding, 665/545 ratio | Muscleblind-like protein 1 (Homo sapiens), Q9NR56 | actives 0.036% (n = 280,000) | AID 2675, 2010 | Potency, µM (doses to about 57.5 µM), without a hit: at the top dose activity change, negative = inhibition, actives largely listed as inhibitors; active = well fitted inhibition curve with a large enough effect in the signal ratio, with a control signal flat, not every such curve was filed as active; inconclusive = small, poorly fitted or top-dose-only effect, or effect the other way, or a change in a side signal; inactive = no such curve, though single readings can be large or run the other way; the % refers to the signal ratio; also: potency is read from the fitted curve at half-maximal effect; % is scaled to controls: 0 for no effect and ±100 for the full control effect
#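 Compounds (final 92 nM to 58 uM) are added to His-tagged MBNL1 and biotin-(CUG)12, then terbium anti-His antibody and streptavidin-XL665 (5 nM final). After 60 min at room temperature, the 665/545 nm ratio is read.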
# * = called active by the depositor; u = inconclusive; x = not tested or not shown; [ ] = another dose, or the depositor's remark. Sampled rows, rich in hits. Any-hit rate of the full collection: about 5.5%. Unless noted, calls follow the shape of the dose curve; as a rule, active = well fitted curve in the direction sought with a large enough effect; inconclusive = small, poorly fitted or top-dose-only effect, or another doubt; inactive = no such curve, though single readings can be large; an effect the other way counts as inactive or inconclusive.
SMILES,CBFb RUNX1 block,Gal4-VP16 FLuc,CtBP-E1A blk,Six1-Eya2 blk,RORgamma inh,MBNL1-CUG inh
CN(C)S(=O)(=O)c1cccc(NC(=S)NCCc2ccccn2)c1,-7.4%,8.2%,x,9.3,14.9%,-1.0%
COC(=O)[C@@]12C[C@@H](CC(=O)NCCC(C)C)C(=O)N(Cc3ccccc3)C1=CCC(C)(C)C2,x,x,4.8,-5.1,x,x
CC1CN(C(=S)NC(=O)c2ccc([N+](=O)[O-])cc2)CC(C)O1 (centres undefined),4.1%,1.26µM*,3.1,6.1,0.447µM*,u
COC(=O)c1[nH]c2c(c1C)C(=O)CC(c1cccc(OC)c1)C2 (centres undefined),x,7.4%,-10.5,4.4,26.6%,4.5%
COc1cc(/C=C/C(=O)Nc2ccc3nc4n(c(=O)c3c2)CCCC4)cc(OC)c1OC,-2.4%,-12.3%,u,-85.4*,-8.8%,u
Cc1ccc(CS(=O)(=O)c2ncc(Cl)c(C(=O)Nc3ccc(OC(F)F)cc3)n2)cc1,x,u,5.9,-11.3,-95.8%,6.6%
CCOC(=O)c1c(C)[nH]c(C(=O)Nc2cc(OCC)c(N3CCOCC3)cc2OCC)c1C,x,x,-2.2,0.9,x,x
COc1ccc(/C(N)=N/OC(=O)c2ccco2)cc1,3.0%,10µM*,u,-15.1,7.94µM*,0.2%
C1COC1,8.5%[21.7 µM],8.3%,x,x,-26.4%,x
Fc1ccc(CCNC(=S)Nc2ccc(F)c(Cl)c2)cc1,6.6%,u,11.6,-1.7,7.08µM*,-11.3%
COc1cccc2cc(-c3nnc(-c4ccccc4)o3)c(=O)oc12,-2.3%,u,-13.5,-11.3,1.26µM*,u
COc1ccccc1OCCCCn1ncc2ccc(OC)c(OC)c2c1=O,x,-10.1%,x,0.2,34.7%,2.1%
CC(C)NC(=O)N(C)C[C@H]1Oc2ccc(NS(=O)(=O)c3cn(C)cn3)cc2C(=O)N([C@H](C)CO)C[C@@H]1C,x,x,8.1,-1.3,x,x
CCN(CC)c1ccc(NC(=S)NC(=O)Cc2ccccc2)cc1,u,2.51µM*,u,u,2.51µM*,x
CCOc1cc(/C=N/NC(=O)c2cccnc2)ccc1O,-1.2%,2.0%,-9.0,-13.1,-27.5%,5.1%
Cn1cc([C@]2(O)C(=O)N(c3ccccc3)c3ccccc32)c2ccccc21,x,x,-17.2,-8.6,x,x
CCCCCCCN(C(=O)CCl)c1cccc(C)c1,5.1%,u,11.8,1.2,u,-8.6%
CSc1ccccc1NS(=O)(=O)c1cccc2nonc12,x,-18.0%,0.3,11.8,11.2µM*,u
CC(=O)c1cccc(-c2ccnc3c2CC(C(=O)Nc2ccc4c(c2)OCO4)O3)c1 (centres undefined),x,x,-3.2,-11.6,x,x
O=c1c2cc(Cl)ccc2nc(-c2ccccc2)n1O,9.8%,0.6%,2.5,1.0,6.31µM*,-11.0%
CCCn1c(-c2ccc(F)cc2)nc2c(NCCN(C)C)nc(C)nc21,12.8%,5.4%,x,x,-17.0%,x
NC(=O)c1ccccc1NC(=O)/C=C/c1cccc(Cl)c1,-2.3%,0.7%,1.6,-0.9,-15.6%,11.9%
Cc1c(NC(=O)CSc2nnc(-c3ccccc3F)o2)c(=O)n(-c2ccccc2)n1C,x,x,5.6,1.0,x,x
Cc1cc(C(=O)N/N=C/c2ccc([N+](=O)[O-])o2)c(C)o1,-3.2%,u,x,-14.8,-40.5%,x
O=C(N/N=C\c1ccc(Cl)s1)c1ccc(Cn2cccn2)o1,-11.0%,-97.9%,-11.2,-15.2,10µM*,u
SMILES,CBFb RUNX1 block,Gal4-VP16 FLuc,CtBP-E1A blk,Six1-Eya2 blk,RORgamma inh,MBNL1-CUG inh
Cc1c(CC(=O)O)c(=O)oc2c(C)c3occ(-c4ccc(F)cc4)c3cc12,x,-1.7%,-72.5*,-28.8,-11.6%,0.2%
CCOc1nc(Nc2ccccc2F)nc(OCC)n1,x,17.2%,x,6.3,23.8%,-16.9%
CC(=O)Oc1cc(OC(C)=O)c2c(=O)cc(-c3ccc(OC(C)=O)c(OC(C)=O)c3)oc2c1,-6.2%[21.7 µM],35.5µM*,x,x,u,x
S=c1nc2ccccc2c2nc(-c3ccccc3Br)[nH]n12,x,2.24µM*,-7.5,-16.5,0.447µM*,-4.9%
CCC(C)(C)c1nnc(NC(=O)CCC2CCCCC2)s1,x,x,-6.8,2.4,x,x
COc1ccccc1/C=C1\NC(=S)N(CC2CCCO2)C1=O (centres undefined),0.9%,12.6µM*,4.4,-5.7,14.8%,u
CCOC(=O)N1CCN(S(=O)(=O)c2ccc(C(=O)NNc3nc4c(C)cc(C)cc4s3)cc2)CC1,0.3%[2.36 µM],20µM*,2.7,2.1,14.1µM*,56.4%
Cc1ccc(OCc2cc(C(=O)N(C)CCc3nc4ccccc4[nH]3)no2)cc1C,x,-22.3%,x,0.2,-4.0%,-2.5%
O=C(CN1CCOCC1)NNc1nc(-c2ccccc2)c2cc(Br)ccc2n1,2.5%,-11.7%[10 µM],-16.6,-9.5,8.91µM*,u
C=CCNc1nc(Nc2ccccc2F)nc(OCC)n1,0.0%,11.0%[10 µM],-23.1,13.1,12.6µM*,4.7%
O=C(Cc1ccccc1)NCc1n[nH]c(=S)n1-c1ccccc1,0.5%,13.6%,x,-3.9,-33.5%,7.4%
Cc1cc(NC(c2cccnc2)c2ccc3cccnc3c2O)no1 (centres undefined),u,6.31µM*,-93.4*,-87.8*,3.98µM*,u
O=C(CCCCN1CCCCC1)c1ccc2c(c1)Cc1ccccc1-2,-8.4%,u,-1.4,-2.8,12.6µM*,x
Cc1ccc(NC(=O)C2CCN(c3ncnc4c3nc3n4CCCCC3)CC2)nc1,x,u,x,-7.8,u,0.2%
Fc1ccc(/C=N/Nc2nc3ccccc3[nH]2)cc1F,-27.6%,u,-2.0,-3.6,7.94µM*,x
COC(=O)c1[nH]c2ccc(C)cc2c1NC(=O)CN1CCN(c2ccccc2)CC1,-4.9%,11.2µM*,-5.6,-22.8,u,6.6%
Cc1cc2ncc(-c3ccccc3)nc2cc1C,u,u,x,8.4,u,23.3%
CC(C)NC(=O)Nc1ccc2c(c1)C(=O)N([C@H](C)CO)C[C@H](C)[C@@H](CN(C)S(=O)(=O)c1ccc(F)cc1)O2,x,x,0.3,0.8,x,x
CC(C)(C)Sc1ccc2nc3c(n2c1)CCCC3,-2.1%,11.2µM*,-5.1,-13.8,3.98µM*,-13.9%
Cc1oc2c(C)c3oc(=O)c(CCC(=O)NCCCCCC(=O)O)c(C)c3cc2c1C,x,-28.8%,u,u,u,5.4%
CC(=O)N1c2ccccc2C2(O)N=C(C)SC12 (centres undefined),4.4%,4.47µM*,6.5,-4.5,7.94µM*,-18.8%
